# Assay results as given in the supplement of paper PMC8728848.
# About 410 targets per protein were measured; listed, in parts, are those with the strongest signals and a random draw of the rest.
# B1: PX9961Q-bfa-504-27-504 (Bacteroides fragilis) (protein)
# chain: NDWLDRKPADGIPSEDAITNYNDALTARTGMYDGIQGNSNATSYYGARMFYYGDVRADDMQARTQGMRSSSCYEMLYTVDDAPNMWNIPYNVIRRANRLIEAINEKKVTDATEAQIGKIYSEALVVRALVHFDLVRIYGMPYTADNGASLGVPVIVKPLERNDLPSRNTVAEVYTQVITDLTDAINSGYLAKDQTPGYINEWAAKALLTRVYLTKGDNENALKVAEDIITNSPYKLWTNEEYVNAWYKSNGAHTNEMIFEVVNASNDDWTDRNGIAYLLNENGYADAIVTKSFMNMLSQDPKDVRIGMVLPAQYDKDLQEEYGDAKIFINKFPADKDDVGEMRLNNLPLLRLSEVYLSAAEAAAKLGGHQDKAAKYLNEIVQRANPEAKAISEADATVERIILERRKEMIGEGQRYFDALRNNETIVRYKDEGDKGYHYSLIKESQSFDRTYFRAILPIPVDETNVNPNLRAQQNPGY
# Assays:
# Experiment in all cases: glycan array binding signal (z-score within array); higher = stronger binding
# Conditions in all cases: glycan notation: IUPAC condensed, linker removed
# [1] = target: Fuc(a1-2)Gal(b1-3)GlcNAc(b1-2)Man(a1-3)[Fuc(a1-2)Gal(b1-3)GlcNAc(b1-2)Man(a1-6)]Man(b1-4)GlcNAc(b1-4)GlcNAc
# In short: (§1)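 Glycan array binding is given as a within-array Z-score, which can be read as non-binding when negative. The arrays, 3228 of them, came from the Consortium for Functional Glycomics database and were retained only where the protein sequence was available. Z-scores were averaged across arrays of the same protein sequence at different concentrations or buffers and across linkers.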
# [2] = target: Fuc(a1-2)Gal(b1-3)GlcNAc(b1-3)Gal(b1-4)Glc
# In short: as §1
# [3] = target: Fuc(a1-2)Gal(b1-3)GlcNAc(b1-3)[Gal(b1-4)GlcNAc(b1-6)]Gal(b1-4)Glc
# In short: as §1
# [4] = target: Fuc(a1-2)Gal(b1-4)Glc
# In short: as §1
# [5] = target: Fuc(a1-2)Gal(b1-4)GlcNAc(b1-6)GalNAc
# In short: as §1
# [6] = target: Fuc(a1-2)[Gal(a1-3)]Gal(b1-3)GalNAc
# In short: as §1
# [7] = target: Fuc(a1-2)[Gal(a1-3)]Gal(b1-4)Glc
# In short: as §1
# [8] = target: Fuc(a1-2)[Gal(a1-4)]Gal(b1-4)GlcNAc
# In short: as §1
# [9] = target: Fuc(a1-2)[GalNAc(a1-3)]Gal(b1-4)GlcNAc
# In short: as §1
# [10] = target: Fuc(a1-3)[Gal(b1-4)]GlcNAc(b1-2)Man(a1-3)[Fuc(a1-3)[Gal(b1-4)]GlcNAc(b1-2)Man(a1-6)]Man(b1-4)GlcNAc(b1-4)GlcNAc
# In short: as §1
# [11] = target: Fuc(a1-3)[Gal(b1-4)]GlcNAc(b1-6)GalNAc
# In short: as §1
# [12] = target: Gal(a1-3)Gal(b1-3)GlcNAc(b1-2)Man(a1-3)[Gal(a1-3)Gal(b1-3)GlcNAc(b1-2)Man(a1-6)]Man(b1-4)GlcNAc(b1-4)GlcNAc
# In short: as §1
# [13] = target: Gal(a1-3)Gal(b1-3)[Fuc(a1-4)]GlcNAc(b1-2)Man(a1-3)[Gal(a1-3)Gal(b1-3)[Fuc(a1-4)]GlcNAc(b1-2)Man(a1-6)]Man(b1-4)GlcNAc(b1-4)GlcNAc
# In short: as §1
# [14] = target: Gal(a1-4)Gal(b1-3)GlcNAc(b1-2)Man(a1-3)[Gal(a1-4)Gal(b1-3)GlcNAc(b1-2)Man(a1-6)]Man(b1-4)GlcNAc(b1-4)GlcNAc
# In short: as §1
# [15] = target: Gal(a1-4)Gal(b1-4)Glc
# In short: as §1
# [16] = target: Gal(b1-3)GlcNAc(b1-2)Man(a1-3)[Gal(b1-3)GlcNAc(b1-2)Man(a1-6)]Man(b1-4)GlcNAc(b1-4)GlcNAc
# In short: as §1
# [17] = target: Gal(b1-3)GlcNAc(b1-3)Gal(b1-4)[Fuc(a1-3)]GlcNAc(b1-6)[Gal(b1-3)GlcNAc(b1-3)]Gal(b1-4)Glc
# In short: as §1
# [18] = target: Gal(b1-3)GlcNAc6S
# In short: as §1
# [19] = target: Gal(b1-4)GlcNAc(b1-2)Man(a1-3)[Man(a1-6)]Man(b1-4)GlcNAc(b1-4)GlcNAc
# In short: as §1
# [20] = target: Gal(b1-4)GlcNAc(b1-3)Gal(b1-4)GlcNAc(b1-3)Gal(b1-4)GlcNAc(b1-2)Man(a1-3)[Gal(b1-4)GlcNAc(b1-3)Gal(b1-4)GlcNAc(b1-3)Gal(b1-4)GlcNAc(b1-2)Man(a1-6)]Man(b1-4)GlcNAc(b1-4)GlcNAc
# In short: as §1
# [21] = target: Gal(b1-4)GlcNAc(b1-3)Gal(b1-4)GlcNAc(b1-3)Gal(b1-4)GlcNAc(b1-3)Gal(b1-4)GlcNAc(b1-2)Man(a1-3)[Gal(b1-4)GlcNAc(b1-3)Gal(b1-4)GlcNAc(b1-3)Gal(b1-4)GlcNAc(b1-3)Gal(b1-4)GlcNAc(b1-2)Man(a1-6)]Man(b1-4)GlcNAc(b1-4)GlcNAc
# In short: as §1
# [22] = target: Gal(b1-4)GlcNAc(b1-3)Gal(b1-4)GlcNAc(b1-3)Gal(b1-4)GlcNAc(b1-3)Gal(b1-4)GlcNAc(b1-3)Gal(b1-4)GlcNAc(b1-2)Man(a1-3)[Gal(b1-4)GlcNAc(b1-3)Gal(b1-4)GlcNAc(b1-3)Gal(b1-4)GlcNAc(b1-3)Gal(b1-4)GlcNAc(b1-3)Gal(b1-4)GlcNAc(b1-2)Man(a1-6)]Man(b1-4)GlcNAc(b1-4)GlcNAc
# In short: as §1
# [23] = target: Gal(b1-4)GlcNAc(b1-3)Gal(b1-4)[Fuc(a1-3)]GlcNAc(b1-3)Gal(b1-4)[Fuc(a1-3)]GlcNAc
# In short: as §1
# [24] = target: Gal(b1-4)GlcNAc(b1-6)GalNAc
# In short: as §1
# [25] = target: Gal3S(b1-3)GlcNAc
# In short: as §1
# [26] = target: Gal6S(b1-4)Glc6S
# In short: as §1
# [27] = target: Gal6S(b1-4)GlcNAc
# In short: as §1
# [28] = target: GalNAc(b1-4)Gal(b1-4)Glc
# In short: as §1
# [29] = target: Glc(a1-6)Glc(a1-6)Glc(a1-6)Glc
# In short: as §1
# [30] = target: Glc(b1-4)Glc
# In short: as §1
# [31] = target: GlcA3S(b1-3)Gal(b1-4)GlcNAc(b1-3)Gal(b1-4)Glc
# In short: as §1
# [32] = target: GlcNAc(b1-3)Gal(b1-4)GlcNAc
# In short: as §1
# [33] = target: GlcNAc(b1-3)Gal(b1-4)GlcNAc(b1-3)Gal(b1-4)GlcNAc(b1-3)Gal(b1-4)GlcNAc(b1-2)Man(a1-3)[GlcNAc(b1-3)Gal(b1-4)GlcNAc(b1-3)Gal(b1-4)GlcNAc(b1-3)Gal(b1-4)GlcNAc(b1-2)Man(a1-6)]Man(b1-4)GlcNAc(b1-4)[Fuc(a1-6)]GlcNAc
# In short: as §1
# [34] = target: GlcNAc(b1-3)Man
# In short: as §1
# [35] = target: GlcNAc(b1-4)Gal(b1-4)GlcNAc
# In short: as §1
# [36] = target: GlcNAc(b1-4)GlcNAc(b1-4)GlcNAc(b1-4)GlcNAc(b1-4)GlcNAc(b1-4)GlcNAc
# In short: as §1
# [37] = target: GlcNAc(b1-6)GalNAc
# In short: as §1
# [38] = target: Man(a1-2)Man(a1-2)Man(a1-6)[Man(a1-3)]Man
# In short: as §1
# [39] = target: Man(a1-3)[Man(a1-6)]Man(a1-6)[Man(a1-3)]Man
# In short: as §1
# [40] = target: Man(a1-6)Man
# In short: as §1
# [41] = target: Neu5Ac(a2-3)Gal(b1-4)GlcNAc(b1-2)[Neu5Ac(a2-3)Gal(b1-4)GlcNAc(b1-6)]Man(a1-6)[Neu5Ac(a2-3)Gal(b1-4)GlcNAc(b1-2)Man(a1-3)][GlcNAc(b1-4)]Man(b1-4)GlcNAc(b1-4)GlcNAc
# In short: as §1
# [42] = target: Neu5Ac(a2-6)Gal(b1-3)GlcNAc(b1-3)[Gal(b1-4)GlcNAc(b1-6)]Gal(b1-4)Glc
# In short: as §1
# [43] = target: Neu5Ac(a2-6)Gal(b1-4)GlcNAc
# In short: as §1
# [44] = target: Neu5Ac(a2-6)Gal(b1-4)GlcNAc(b1-2)Man(a1-6)[GlcNAc(b1-2)Man(a1-3)]Man(b1-4)GlcNAc(b1-4)GlcNAc
# In short: as §1
# [45] = target: Neu5Ac(a2-6)Gal(b1-4)GlcNAc(b1-2)[Neu5Ac(a2-6)Gal(b1-4)GlcNAc(b1-4)]Man(a1-3)[GlcNAc(b1-4)][Neu5Ac(a2-6)Gal(b1-4)GlcNAc(b1-2)[Neu5Ac(a2-6)Gal(b1-4)GlcNAc(b1-6)]Man(a1-6)]Man(b1-4)GlcNAc(b1-4)GlcNAc
# In short: as §1
# [46] = target: Neu5Ac(a2-6)Gal(b1-4)GlcNAc(b1-3)Gal(b1-4)GlcNAc(b1-3)GalNAc
# In short: as §1
# [47] = target: Neu5Ac(a2-6)Gal(b1-4)GlcNAc(b1-3)GalNAc
# In short: as §1
# [48] = target: Neu5Gc(a2-6)GalNAc
# In short: as §1
binder,measurement,setting,value
B1,glycan array binding signal (z-score),[1],2.69
same,glycan array binding signal (z-score),[2],0.015
same,glycan array binding signal (z-score),[3],-0.322
same,glycan array binding signal (z-score),[4],-0.701
same,glycan array binding signal (z-score),[5],0.145
same,glycan array binding signal (z-score),[6],0.904
same,glycan array binding signal (z-score),[7],0.106
same,glycan array binding signal (z-score),[8],1.12
same,glycan array binding signal (z-score),[9],-0.704
same,glycan array binding signal (z-score),[10],0.155
same,glycan array binding signal (z-score),[11],4.03
same,glycan array binding signal (z-score),[12],0.772
same,glycan array binding signal (z-score),[13],8.13
same,glycan array binding signal (z-score),[14],2.6
same,glycan array binding signal (z-score),[15],0.623
same,glycan array binding signal (z-score),[16],3.77
same,glycan array binding signal (z-score),[17],12.8
same,glycan array binding signal (z-score),[18],-0.822
same,glycan array binding signal (z-score),[19],-0.622
same,glycan array binding signal (z-score),[20],2.45
same,glycan array binding signal (z-score),[21],2.49
same,glycan array binding signal (z-score),[22],0.85
same,glycan array binding signal (z-score),[23],-0.284
same,glycan array binding signal (z-score),[24],0.056
same,glycan array binding signal (z-score),[25],-0.053
same,glycan array binding signal (z-score),[26],-0.063
same,glycan array binding signal (z-score),[27],-0.679
same,glycan array binding signal (z-score),[28],0.821
same,glycan array binding signal (z-score),[29],-0.611
same,glycan array binding signal (z-score),[30],-0.009
same,glycan array binding signal (z-score),[31],-1.22
same,glycan array binding signal (z-score),[32],-0.27
same,glycan array binding signal (z-score),[33],2.65
same,glycan array binding signal (z-score),[34],0.083
same,glycan array binding signal (z-score),[35],-0.752
same,glycan array binding signal (z-score),[36],-0.594
same,glycan array binding signal (z-score),[37],0.361
same,glycan array binding signal (z-score),[38],0.712
same,glycan array binding signal (z-score),[39],0.661
same,glycan array binding signal (z-score),[40],-0.352
same,glycan array binding signal (z-score),[41],0.676
same,glycan array binding signal (z-score),[42],6.14
same,glycan array binding signal (z-score),[43],-0.355
same,glycan array binding signal (z-score),[44],-0.638
same,glycan array binding signal (z-score),[45],2.53
same,glycan array binding signal (z-score),[46],-0.164
same,glycan array binding signal (z-score),[47],-0.107
same,glycan array binding signal (z-score),[48],0.187
